Numbering of substitutions follows the chain as printed.
Legend:
Experiment in all cases: MITOMI; MITOMI, 295 K (22 C); buffer, salt and pH not stated in the material; high values mean tight binding
Conditions in all cases: protein: ivt; label: fluorescent; dsDNA, one strand shown
MarA RQR = target: T1, MarA RQR (Escherichia coli, UniProt P0ACH5 1-127, W40R)
T1 sequence: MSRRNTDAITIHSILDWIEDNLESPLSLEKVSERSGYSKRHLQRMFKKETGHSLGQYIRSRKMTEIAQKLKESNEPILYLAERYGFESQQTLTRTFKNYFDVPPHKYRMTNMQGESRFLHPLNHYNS
Method in brief: (§1)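 MarA protein variants were produced by in vitro transcription and translation using the RTS E. coli HY kit, with tRNA-lys-bodipy-fl added for fluorescent labelling. Each variant was screened by MITOMI against 64 synthesized versions of the mar binding site, and protein and DNA fluorescence were read on Genepix at 295K. Association constants came from MITOMI, and each site's value is relative to the highest-affinity site for that protein variant.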

MarA RTR = target: T2, MarA RTR (Escherichia coli, UniProt P0ACH5 1-127, W40R;Q43T)
T2 sequence: T1 sequence with Q43T
Method in brief: as §1

MarA SAR = target: T3, MarA SAR (Escherichia coli, UniProt P0ACH5 1-127, W40S;Q43A)
T3 sequence: T1 sequence with R40S, Q43A
Method in brief: as §1

MarA TRR = target: T4, MarA TRR (Escherichia coli, UniProt P0ACH5 1-127, W40T;Q43R)
T4 sequence: T1 sequence with R40T, Q43R
Method in brief: as §1

## ATGTTCCGTTTTGCTAAAT
MarA RQR
  binding signal: 0.16 Ka relative to the best site of the variant
MarA RTR
  binding signal: 0.207 Ka relative to the best site of the variant
MarA SAR
  binding signal: 0.254 Ka relative to the best site of the variant
MarA TRR
  binding signal: 0.449 Ka relative to the best site of the variant
